Assay outcomes as filed in PubChem.
An excerpt weighted towards active compounds, which were near 2.4% of everything screened.
CHO-K1 Ca ag: counter-screen for M1 agonists: effect in parental CHO-K1 cells. Fluo-8 calcium fluorescence; scaled to maximal ATP response, vehicle zero. activation, % at 3 µM. 360,000 tested, 0.48% active. AID 602248, 2012; in the data active means activation above about 15%;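 further: untransfected CHO-K1 host cells lacking M1 receptor as counterscreen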
M1 ag: human M1 muscarinic receptor agonists, primary screen, Fluo-8 calcium fluorescence, CHO-K1 cells, HTS; 360,000 tested, 0.33% active; activation, % at 3 µM; CHO-K1 hM1, agonist mode; 0% DMSO, 100% acetylcholine EC100;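 active means activation above the run's mean compound activation plus 3 SD, cut at about 16% in these data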;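 further: peak over basal fluorescence ratio within a 140 s kinetic read after compound addition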
Target sequence (P11229 whole entry, looked up): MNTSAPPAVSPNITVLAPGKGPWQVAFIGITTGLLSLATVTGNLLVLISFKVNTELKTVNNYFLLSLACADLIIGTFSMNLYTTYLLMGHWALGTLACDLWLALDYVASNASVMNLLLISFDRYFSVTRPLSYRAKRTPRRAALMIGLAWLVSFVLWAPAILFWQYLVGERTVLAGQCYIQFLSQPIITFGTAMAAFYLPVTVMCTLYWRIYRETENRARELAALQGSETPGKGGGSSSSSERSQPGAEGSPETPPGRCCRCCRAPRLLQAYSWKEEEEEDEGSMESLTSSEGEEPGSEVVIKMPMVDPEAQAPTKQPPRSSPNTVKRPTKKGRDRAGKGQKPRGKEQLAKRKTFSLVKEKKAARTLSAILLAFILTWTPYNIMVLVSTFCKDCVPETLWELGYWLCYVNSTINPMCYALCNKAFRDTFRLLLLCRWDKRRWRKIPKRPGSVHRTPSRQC
CHRM1 PAM: human M1 muscarinic receptor positive allosteric modulators, primary screen, CHO-K1 cells, Fluo-8 calcium fluorescence, 1536-well; activation, % at 3 µM; Muscarinic acetylcholine receptor M1 (Homo sapiens), P11229; CHO-K1 hM1, ACh EC20; 0% = ACh EC20, 100% = maximal ACh; 360,000 tested, 0.088% active; in the data active means activation above about 19%, passing the limit was not always enough
CHRM1 antagonist: human M1 muscarinic receptor antagonists, primary screen, CHO-K1 cells, Fluo-8 calcium fluorescence, 1536-well. Muscarinic acetylcholine receptor M1 (Homo sapiens), P11229. CHO-K1 hM1, ACh EC80 antagonist. inhibition, % at 3 µM. 360,000 tested, 1.3% active;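 active means percent inhibition above its own plate's cutoff, namely the mean of that plate's compound wells plus 3 SD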;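 further: peak over basal fluorescence ratio during 140 s after agonist addition; 0% = ACh EC80 plus DMSO and 100% = DMSO alone without agonist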
CHO-K1 Ca PAM: nonselective calcium activators in parental CHO-K1 cells, primary screen, counter-screen for M1 PAM project, cell-based, Fluo-8 calcium fluorescence, full deck, 1536-well. ATP EC20; 0% at ATP EC20, 100% at ATP max. AID 602247, 2012. activation, % at 3 µM. 360,000 tested, 0.02% active;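 active means activation above the run cutoff, the mean activation of all test compounds plus 3 SD, cut at about 40% in these data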;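 further: peak over basal fluorescence ratio in a 140 s read after ATP addition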
CHO-K1 Ca antag: M1 antagonist counterscreen hit in parental CHO-K1 cells. 360,000 tested, 0.6% active. inhibition, % at 3 µM. ATP-induced calcium, Fluo-8 fluorescence. AID 602250;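 active means inhibition above a per-plate cutoff, the plate's mean sample inhibition plus 3 SD, cut at about 24% in these data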;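 further: 0% = DMSO plus EC80 ATP and 100% = DMSO alone without ATP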
The depositor's hits bear a star; . = no result shown.

SMILES	CHO-K1 Ca ag	M1 ag	CHRM1 PAM	CHRM1 antagonist	CHO-K1 Ca PAM	CHO-K1 Ca antag
c1ccc(Oc2cccc(CN3CCCCC3)c2)cc1	0	-13	-32	46*	-7	1
COc1ccc(-c2nn(-c3ccccc3)cc2/C=C/C(=O)N2CCN(c3ccccn3)CC2)cc1	3	-4	-7	32	20	-9
CCc1nn(C(C)C(=O)NCCN2CCN(c3cccc(C)c3C)CC2)c(=O)c2cc3occc3n12 (stereo unspecified)	2	-2	6	-13	25	-2
NC(=O)c1ccsc1NC(=O)COC(=O)c1cnccn1	0	4	16	-4	-23	12
CCCCOC(=O)CSc1nc(N)c(C#N)c(-c2ccc(OCC)cc2)c1C#N	0	-2	1	-17	-5	27*
CC(C)(C)NC(=O)NC(=O)COC(=O)c1ccc(OC(F)(F)F)cc1	0	-7	1	-4	3	-2
COc1ccc(NC(=O)N/C=C/c2ccccc2)cc1	16*	-10	4	-1	18	8
O=C(CSc1nnc(-c2cccs2)n1-c1ccccc1)N1CCCC1	1	-4	3	-8	6	-22
Cc1cccc2sc(NNC(=O)c3ccc(S(=O)(=O)N4CCCC(C)C4)cc3)nc12 (stereo unspecified)	1	-1	-16	67*	-7	5
CC(C)(C)c1ccc(CC(=O)N2CCC2(C)C(=O)Nc2ccc3[nH]ncc3c2)cc1 (stereo unspecified)	10	3	-12	11	-1	2
Cc1ccc(CS(=O)(=O)c2cn(CC(=O)Nc3ccon3)c3ccccc23)cc1	19*	-1	3	1	-1	7
C[C@H](CO)N1C[C@H](C)[C@@H](CN(C)Cc2ccc(O)cc2)OCc2cnnn2CCCC1=O	0	-7	0	-8	-6	2
Cc1ccccc1SCC(=O)OCC(=O)Nc1sccc1C(N)=O	16*	-2	-16	26	6	28*
CC(=O)N1Cc2ccccc2CC1C(=O)NCc1ccccc1F (stereo unspecified)	0	-5	9	-7	4	-1
CCOC(=O)c1cnc(-n2nc(C)cc2C)nc1N1CC(C)OC(C)C1 (stereo unspecified)	0	-4	-5	10	-6	24*
COC(=O)C1=C(C)NC(C)=C(C(=O)OC)C1c1ccc(NC(C)=O)cc1	0	32*	-5	-12	12	-15
NS(=O)(=O)c1ccc(NC(=O)NC2CC(=O)N(c3ccc4c(c3)OCCO4)C2)cc1 (stereo unspecified)	1	-2	11	-13	19	-2
Cc1coc2c1c(C)cc1oc(=O)c(CC(=O)N[C@@H](C)C(=O)O)c(C)c12	1	-4	6	-5	11	-8
CC1=NN2C(=N)/C(=C\c3cc(C)n(-c4ccccc4)c3C)C(=O)N=C2S1	0	-4	0	0	-9	9
O=C(COc1coc(CN2CCc3ccccc32)cc1=O)Nc1cccc(F)c1	0	-2	1	-4	-2	-3
COc1ccc(C(=O)CSc2nnc(-c3cccs3)n2-c2ccccc2)cc1	1	-3	4	-3	15	-18
Cc1cccc(NC(=O)CN2C(=O)c3ccccc3S2(=O)=O)n1	0	1	-7	17	-30	15
CCOc1ccc(/C=C/C(=O)c2ccccc2)cc1	0	-4	8	-8	7	-22
COc1ccccc1C(=O)Nc1ccnn1C1CCN(CCCC2CCCC2)CC1	1	-5	-11	12	0	-8
CCCCCCN1C=CC(=C/C=C(\C#N)C(=O)OCC)C=C1	73*	150*	-38	60*	-16	43*
SMILES	CHO-K1 Ca ag	M1 ag	CHRM1 PAM	CHRM1 antagonist	CHO-K1 Ca PAM	CHO-K1 Ca antag
CN(CC(=O)Nc1ccccc1Cl)C(=O)C1CSC2(C)CCC(=O)N12 (stereo unspecified)	0	-3	3	-5	3	-10
OCc1ccccc1OCCCN1CCC(Cc2ccccc2)CC1	0	-9	-20	33*	-16	4
CC1(C(=O)Nc2cccc3cccnc23)CCN1Cc1csc2ccccc12 (stereo unspecified)	1	-3	0	-7	51*	-36
COCCN(C(=O)CSc1nc2ccccc2c(=O)n1CC(C)C)c1c(N)n(Cc2ccccc2)c(=O)[nH]c1=O	20*	-10	15	-9	16	1
CCN(CC)S(=O)(=O)c1ccc(NC(=O)Nc2cccc(C(F)(F)F)c2)cc1	11	2	-11	30*	0	28*
CCOc1c(OC(C)=O)ccc(/C=C/c2ccc3cccc(OC(C)=O)c3n2)c1[N+](=O)[O-]	2	-3	4	-3	11	-6
Cc1cccc(CN(C)C)c1CC(O)(c1ccccc1)c1ccccc1	0	-3	-3	2	-11	-5
COc1ccc(NC(=O)Cn2nnc(C(=O)NCCc3ccccc3)c2N)cc1	19*	-4	11	-5	15	3
CC1(C)C(=O)Nc2ccccc2N1C(=O)COC(=O)CNS(=O)(=O)c1ccc(F)c(F)c1F	-1	-5	-4	4	-22	24*
O=C1CC(Sc2nnc(-c3ccccc3)o2)C(=O)N1c1ccccc1 (stereo unspecified)	1	1	11	-15	8	4
CCOC(=O)[C@@H]1[C@H]2COc3ccc(Br)cc3[C@@H]2N2C(=O)N(c3ccc(OC)cc3)C(=O)[C@@]12C	2	-6	-2	12	8	-8
Cc1ccc([N+](=O)[O-])cc1NC(=O)c1ccc(-c2ccccc2)cc1	0	-2	-8	23	-6	24*
NC(=O)C(C1=CCCCC1)c1ccccc1 (stereo unspecified)	0	-2	5	-10	6	-6
CN1CCC(OC(c2ccccc2)c2ccc(Cl)cc2)C1 (stereo unspecified)	6	-1	-31	100*	15	-12
CCCCOc1ccc(S(=O)(=O)Nc2cccnc2)cc1	30*	-1	-17	27	2	6
Cc1ccc2ncccc2c1NC(=S)NC(=O)c1ccccc1	1	-3	6	-2	7	-8
CCN(CC)CCOC(=O)c1ccc(NC(=O)CCCN2C(=O)/C(=C\c3cccs3)SC2=S)cc1	1	-5	-21	43*	6	2
Cc1c(C(=O)CN2CCCC(C)(C)C2)c2ccccc2n1C	0	-5	3	-15	0	-13
CCCn1c(=O)c(C(=O)NNC(=O)c2ccccc2Cl)c(O)c2ccccc21	21*	30*	-16	10	-1	-12
